{"source": "PubChem BioAssay (NCATS)"}
{"assay": "Cell Proliferation Assay against the TMD8 Cell Line (AID 651645)", "conditions": "TMD8 DLBCL cell line proliferation/viability; at 46.1 µM (top of the series)", "how_it_was_run": "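Luminescent ATP read-out (CellTiter-Glo, 15 min RT) after 48 h compound exposure of log-growing TMD8 cells at 37C; percent activity scaled between DMSO as 100% and 9.2 uM bortezomib final as 0%.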", "units": {"viability (% of control)": "%"}}
{"smiles": "CCN(CC)CCCCNc1ncc2cc(-c3cc(OC)cc(OC)c3)c(NC(=O)NC(C)(C)C)nc2n1", "viability (% of control)": 3}
{"smiles": "COc1cc2c(Oc3ccc4[nH]c(C)cc4c3F)ncnc2cc1OCCCN1CCCC1", "viability (% of control)": 1.51}
{"smiles": "COc1cc2nccc(Oc3ccc(NC(=O)C4(C(=O)Nc5ccc(F)cc5)CC4)cc3)c2cc1OC", "viability (% of control)": 18.7}
{"smiles": "CC(=O)c1c(C)c2cnc(Nc3ccc(N4CCNCC4)cn3)nc2n(C2CCCC2)c1=O", "viability (% of control)": 0.508}
{"smiles": "Cc1cn2c(-c3cn[nH]c3)cnc2c(Nc2ccc(C(=O)N3CCNCC3)cc2F)n1", "viability (% of control)": 35.7}
{"smiles": "C1=CCOCc2cc(ccc2OCCN2CCCC2)Nc2nccc(n2)-c2cccc(c2)OCC1", "viability (% of control)": 61.1}
{"smiles": "Cc1cc(Nc2cc(NC(=O)c3c(Cl)cccc3Cl)ccn2)nc(N)n1", "viability (% of control)": 2.69}
{"smiles": "CC[C@H](CO)Nc1nc(NCc2ccccc2)c2ncn(C(C)C)c2n1", "viability (% of control)": 7.77}
{"smiles": "CN(C)CCCN=c1c2ccccc2n(C)c2[nH]c(=O)n(C)c(=O)c12", "viability (% of control)": 1.93}
{"smiles": "COc1cc(=C2C=c3ccccc3=N2)[nH]c1=Cc1[nH]c(C)cc1C", "viability (% of control)": 6.25}
{"smiles": "CC(C)(C)c1cc(C(C)(C)C)c(NC(=O)c2c[nH]c3ccccc3c2=O)cc1O", "viability (% of control)": 5.21}
{"smiles": "N#CCNC(=O)c1ccc(-c2ccnc(Nc3ccc(N4CCOCC4)cc3)n2)cc1", "viability (% of control)": 7.51}
{"smiles": "CC(=O)Nc1sc2c(c1-c1nc3ccccc3s1)CNC2", "viability (% of control)": 4.93}
{"smiles": "O=c1[nH]nc(Sc2ncc([N+](=O)[O-])s2)n1-c1ccc2c(c1)OCCO2", "viability (% of control)": 0.996}
{"smiles": "O=C(c1ccc(Nc2nccc(-c3cc4ccccc4s3)n2)cc1)N1CCC(N2CCCC2)CC1", "viability (% of control)": 0.477}
{"smiles": "COc1cc(C(C)C)c2c(c1)S(=O)(=O)N(COc1cc(=O)n3cccc(OCCN4CCCCC4)c3n1)C2=O", "viability (% of control)": 0.892}
{"smiles": "O=C(O)c1ccc2c(c1)nc(Nc1cccc(Cl)c1)c1ccncc12", "viability (% of control)": 0.231}
{"smiles": "Cc1cc(Nc2cc(N3CCN(C)CC3)nc(Sc3ccc(NC(=O)C4CC4)cc3)n2)n[nH]1", "viability (% of control)": 19.5}
{"smiles": "CC(C)=CCCC(C)=CCCC(C)=CCSc1ccccc1C(=O)O", "viability (% of control)": 100}
{"smiles": "O=C(C=Cc1cccc(S(=O)(=O)Nc2ccccc2)c1)NO", "viability (% of control)": 1.87}
{"smiles": "CC(C)(C)OC(=O)Nc1ccc(-c2cc(C(=O)NCCCCCCC(=O)NO)no2)cc1", "viability (% of control)": 2.43}
{"smiles": "Nc1ccc(C(=O)c2cc3c(ccc4ccccc43)[nH]2)cc1", "viability (% of control)": 28.2}
{"smiles": "CC1(O)CC(c2nc(-c3ccc4ccc(-c5ccccc5)nc4c3)c3c(N)nccn23)C1", "note": "(stereo unspecified)", "viability (% of control)": 2.23}
{"smiles": "Cn1c(=O)n(-c2ccc(C(C)(C)C#N)cc2)c2c3cc(-c4cnc5ccccc5c4)ccc3ncc21", "viability (% of control)": 10.6}
{"smiles": "Cn1cncc1[C@@](N)(c1ccc(Cl)cc1)c1ccc2c(c1)c(-c1cccc(Cl)c1)cc(=O)n2C", "viability (% of control)": 1.01}
{"smiles": "Fc1cc(-c2cccc3ncc(-c4cnn(C5CCNCC5)c4)nc23)cc(F)c1CN1CCOCC1", "viability (% of control)": 1.53}
{"smiles": "C=CC(=O)Nc1cccc(Oc2nc(Nc3ccc(N4CCN(C)CC4)cc3OC)ncc2Cl)c1", "viability (% of control)": 0.697}
{"smiles": "CCC(=C(c1ccccc1)c1ccc(OCCN(C)C)cc1)c1ccccc1", "viability (% of control)": -0.936}
{"smiles": "Cc1cnc(Nc2ccc(F)cc2Cl)nc1-c1c[nH]c(C(=O)N[C@H](CO)c2cccc(Cl)c2)c1", "viability (% of control)": -0.93}
{"smiles": "CC(C)(C)c1cc(NC(=O)Nc2ccc(-c3cn4c(n3)sc3cc(OCCN5CCOCC5)ccc34)cc2)no1", "viability (% of control)": 41.9}
{"smiles": "Cc1ccc(C(N)=O)cc1Nc1nccc(-c2cn(C(C)C)c3cnccc23)n1", "viability (% of control)": 5.31}
{"smiles": "Cc1cc(Nc2cc(N3CCN(C)CC3)nc(C=Cc3ccccc3)n2)n[nH]1", "viability (% of control)": 9.16}
{"smiles": "CC(=O)OCC(=O)[C@@]1(O)[C@H](C)C[C@H]2[C@@H]3C=C(C)C4=Cc5c(cnn5-c5ccccc5)C[C@]4(C)[C@@H]3[C@@H](O)C[C@@]21C", "viability (% of control)": 3.02}
{"smiles": "C[C@@H](Oc1cc(-n2cnc3ccc(CN4CCN(C)CC4)cc32)sc1C(N)=O)c1ccccc1C(F)(F)F", "viability (% of control)": 2.56}
{"smiles": "c1cc(-c2cnn3cc(-c4ccc(OCCN5CCCCC5)cc4)cnc23)ccn1", "viability (% of control)": 2.17}
{"smiles": "CNc1nccc(-c2cccnc2Oc2cc(C(=O)Nc3cccc(C(F)(F)F)c3)ccc2C)n1", "viability (% of control)": 6.17}
{"assay": "Cell Proliferation Assay against the HBL1 Cell Line (AID 651646)", "conditions": "HBL1 DLBCL cells; at 46.1 µM (top of the series)", "how_it_was_run": "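CellTiter-Glo luminescence after 48 h compound exposure at 37C gives percent activity, with DMSO as 100% and 9.2 uM bortezomib final as 0%. Cells: 500 log-phase HBL1 per well, RPMI plus 5% FBS.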", "units": {"viability, percent of control": "%"}}
{"smiles": "CCN(CC)CCCCNc1ncc2cc(-c3cc(OC)cc(OC)c3)c(NC(=O)NC(C)(C)C)nc2n1", "viability, percent of control": 7.6}
{"smiles": "COc1cc2c(Oc3ccc4[nH]c(C)cc4c3F)ncnc2cc1OCCCN1CCCC1", "viability, percent of control": 1.27}
{"smiles": "COc1cc2nccc(Oc3ccc(NC(=O)C4(C(=O)Nc5ccc(F)cc5)CC4)cc3)c2cc1OC", "viability, percent of control": 3.78}
{"smiles": "CC(=O)c1c(C)c2cnc(Nc3ccc(N4CCNCC4)cn3)nc2n(C2CCCC2)c1=O", "viability, percent of control": 1.52}
{"smiles": "Cc1cn2c(-c3cn[nH]c3)cnc2c(Nc2ccc(C(=O)N3CCNCC3)cc2F)n1", "viability, percent of control": 85.6}
{"smiles": "Cc1cc(Nc2cc(NC(=O)c3c(Cl)cccc3Cl)ccn2)nc(N)n1", "viability, percent of control": 31.3}
{"smiles": "CC[C@H](CO)Nc1nc(NCc2ccccc2)c2ncn(C(C)C)c2n1", "viability, percent of control": 55}
{"smiles": "CN(C)CCCN=c1c2ccccc2n(C)c2[nH]c(=O)n(C)c(=O)c12", "viability, percent of control": 32.9}
{"smiles": "COc1cc(=C2C=c3ccccc3=N2)[nH]c1=Cc1[nH]c(C)cc1C", "viability, percent of control": 26}
{"smiles": "CC(C)(C)c1cc(C(C)(C)C)c(NC(=O)c2c[nH]c3ccccc3c2=O)cc1O", "viability, percent of control": 5.33}
{"smiles": "N#CCNC(=O)c1ccc(-c2ccnc(Nc3ccc(N4CCOCC4)cc3)n2)cc1", "viability, percent of control": 25.4}
{"smiles": "CC(=O)Nc1sc2c(c1-c1nc3ccccc3s1)CNC2", "viability, percent of control": 22.5}
{"smiles": "O=c1[nH]nc(Sc2ncc([N+](=O)[O-])s2)n1-c1ccc2c(c1)OCCO2", "viability, percent of control": -0.138}
{"smiles": "O=C(c1ccc(Nc2nccc(-c3cc4ccccc4s3)n2)cc1)N1CCC(N2CCCC2)CC1", "viability, percent of control": 0.745}
{"smiles": "COc1cc(C(C)C)c2c(c1)S(=O)(=O)N(COc1cc(=O)n3cccc(OCCN4CCCCC4)c3n1)C2=O", "viability, percent of control": 1.12}
{"smiles": "O=C(O)c1ccc2c(c1)nc(Nc1cccc(Cl)c1)c1ccncc12", "viability, percent of control": 32.2}
{"smiles": "Cc1cc(Nc2cc(N3CCN(C)CC3)nc(Sc3ccc(NC(=O)C4CC4)cc3)n2)n[nH]1", "viability, percent of control": 27.1}
{"smiles": "CC(C)=CCCC(C)=CCCC(C)=CCSc1ccccc1C(=O)O", "viability, percent of control": 85.3}
{"smiles": "O=C(C=Cc1cccc(S(=O)(=O)Nc2ccccc2)c1)NO", "viability, percent of control": 2.01}
{"smiles": "CC(C)(C)OC(=O)Nc1ccc(-c2cc(C(=O)NCCCCCCC(=O)NO)no2)cc1", "viability, percent of control": 3.39}
{"smiles": "Nc1ccc(C(=O)c2cc3c(ccc4ccccc43)[nH]2)cc1", "viability, percent of control": 14.4}
{"smiles": "CC1(O)CC(c2nc(-c3ccc4ccc(-c5ccccc5)nc4c3)c3c(N)nccn23)C1", "note": "(stereo unspecified)", "viability, percent of control": 43}
{"smiles": "Cn1c(=O)n(-c2ccc(C(C)(C)C#N)cc2)c2c3cc(-c4cnc5ccccc5c4)ccc3ncc21", "viability, percent of control": 38.2}
{"smiles": "Cn1cncc1[C@@](N)(c1ccc(Cl)cc1)c1ccc2c(c1)c(-c1cccc(Cl)c1)cc(=O)n2C", "viability, percent of control": 1.3}
{"smiles": "Fc1cc(-c2cccc3ncc(-c4cnn(C5CCNCC5)c4)nc23)cc(F)c1CN1CCOCC1", "viability, percent of control": 2.06}
{"smiles": "C=CC(=O)Nc1cccc(Oc2nc(Nc3ccc(N4CCN(C)CC4)cc3OC)ncc2Cl)c1", "viability, percent of control": 2.13}
{"smiles": "CCC(=C(c1ccccc1)c1ccc(OCCN(C)C)cc1)c1ccccc1", "viability, percent of control": -1.5}
{"smiles": "Cc1cnc(Nc2ccc(F)cc2Cl)nc1-c1c[nH]c(C(=O)N[C@H](CO)c2cccc(Cl)c2)c1", "viability, percent of control": 0.107}
{"smiles": "CC(C)(C)c1cc(NC(=O)Nc2ccc(-c3cn4c(n3)sc3cc(OCCN5CCOCC5)ccc34)cc2)no1", "viability, percent of control": 30.7}
{"smiles": "Cc1ccc(C(N)=O)cc1Nc1nccc(-c2cn(C(C)C)c3cnccc23)n1", "viability, percent of control": 14.4}
{"smiles": "Cc1cc(Nc2cc(N3CCN(C)CC3)nc(C=Cc3ccccc3)n2)n[nH]1", "viability, percent of control": 3.87}
{"smiles": "CC(=O)OCC(=O)[C@@]1(O)[C@H](C)C[C@H]2[C@@H]3C=C(C)C4=Cc5c(cnn5-c5ccccc5)C[C@]4(C)[C@@H]3[C@@H](O)C[C@@]21C", "viability, percent of control": 2.93}
{"smiles": "C[C@@H](Oc1cc(-n2cnc3ccc(CN4CCN(C)CC4)cc32)sc1C(N)=O)c1ccccc1C(F)(F)F", "viability, percent of control": 3.16}
{"smiles": "c1cc(-c2cnn3cc(-c4ccc(OCCN5CCCCC5)cc4)cnc23)ccn1", "viability, percent of control": 8.17}
{"smiles": "CNc1nccc(-c2cccnc2Oc2cc(C(=O)Nc3cccc(C(F)(F)F)c3)ccc2C)n1", "viability, percent of control": 25.3}
